PAFAH1B3 inh: inhibitors of human PAFAH1B3. Q15102. recombinant PAFAH1B3, FP-rhodamine probe, fluorescence polarization. inhibition, % at 3.39 µM. 0.28% of 340,000 active. AID 492972;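 active = inhibition above the screen-wide average of all tested compounds plus 3 SD, cut at about 25% in these data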;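 also: 0% = enzyme with DMSO only and 100% = wells lacking PAFAH1B3 protein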
TCR-CD3 inh: human TCR-CD3 binding inhibition; inhibition, % at 9.4 µM; AID 651800; 0.37% of 360,000 active; TAMRA-labeled TCR probe fluorescence, biochemical; in the data active = inhibition above about 19%;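 also: recombinant mutant TCR 2C K166C tagged with TAMRA read by polarization; 0% = receptor in buffer alone and 100% = receptor with positive control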
pPAFAH inh: pPAFAH (human) enzyme inhibition. Q13093. recombinant pPAFAH, FP-rhodamine probe fluorescence polarization. inhibition, % at 3.39 µM. 1.5% of 330,000 active. AID 463082;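 active = inhibition above the mean inhibition across the screen plus 3 SD, cut at about 25% in these data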;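 also: inhibitors block binding of the rhodamine activity-based probe so polarization drops; 0% = enzyme with DMSO and 100% = wells lacking pPAFAH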
Target sequence (Q13093 whole entry, looked up): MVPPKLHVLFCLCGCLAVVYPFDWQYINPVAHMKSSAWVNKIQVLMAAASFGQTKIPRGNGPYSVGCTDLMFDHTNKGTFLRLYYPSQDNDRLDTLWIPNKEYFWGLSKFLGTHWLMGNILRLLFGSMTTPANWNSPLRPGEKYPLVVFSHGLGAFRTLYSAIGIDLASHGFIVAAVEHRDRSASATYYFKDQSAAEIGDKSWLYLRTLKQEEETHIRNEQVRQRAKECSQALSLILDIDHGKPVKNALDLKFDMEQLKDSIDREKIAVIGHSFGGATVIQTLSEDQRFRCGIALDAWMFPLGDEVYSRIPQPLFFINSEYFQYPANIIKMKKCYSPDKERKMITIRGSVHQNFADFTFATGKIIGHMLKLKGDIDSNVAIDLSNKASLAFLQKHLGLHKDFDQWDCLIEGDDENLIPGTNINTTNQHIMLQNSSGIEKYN
PAFAH2 inh: PAFAH2 (human) inhibition; 0.99% of 340,000 active; recombinant PAFAH2, FP-rhodamine activity probe, fluorescence polarization; inhibition, % at 3.39 µM;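 active = inhibition above the mean over all tested compounds plus 3 SD, cut at about 30% in these data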;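 also: inhibitors block probe labeling of enzyme so polarization drops; 0% = enzyme with DMSO and 100% = wells lacking PAFAH2 protein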
PAFAH1B2 inh: PAFAH1B2 (human) inhibition; P68402; recombinant PAFAH1B2, FP-rhodamine activity probe, fluorescence polarization; inhibition, % at 3.39 µM; 1.2% of 340,000 active;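 active = inhibition above the mean of all tested compounds plus 3 SD, cut at about 24% in these data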;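 also: 0% = enzyme with DMSO and 100% = wells lacking PAFAH1B2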
Target sequence (P68402 whole entry, looked up): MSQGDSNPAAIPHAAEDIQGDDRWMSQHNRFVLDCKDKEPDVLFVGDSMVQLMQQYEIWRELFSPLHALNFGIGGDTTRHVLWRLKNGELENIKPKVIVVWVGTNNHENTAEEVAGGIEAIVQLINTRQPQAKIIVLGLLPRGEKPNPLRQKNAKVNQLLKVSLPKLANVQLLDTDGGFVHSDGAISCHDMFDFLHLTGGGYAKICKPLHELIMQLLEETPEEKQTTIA
PAFAH2 FP conf: PAFAH2 (human) inhibition, confirmed; shares compounds with PAFAH2 inh; recombinant PAFAH2, FP-rhodamine activity probe, fluorescence polarization; inhibition, % at 3.39 µM; 65% of 2,300 active; AID 493030;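 active = mean inhibition over three repeats above a set limit taken from the earlier primary screen, cut at about 30% in these data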;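 also: inhibitor blocks binding of rhodamine activity probe so polarization falls; 0% = enzyme with DMSO and 100% = wells lacking PAFAH2 protein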
Starred values were filed as active, the others as inactive. This is a sample that favours compounds with a hit; in the whole collection about 2.7% have one here.

What do the screens show for `Cc1ccc(S(=O)(=O)N2CCCCC2)cc1NC(=O)COC(=O)c1cccn1C`?
PAFAH1B3 inh: -1; TCR-CD3 inh: -8; pPAFAH inh: 6; PAFAH2 inh: 39*; PAFAH1B2 inh: 6; PAFAH2 FP conf: 32*

What do the screens show for `CN(C(=O)Cn1nc(C(=O)O)c2ccccc2c1=O)C1(C#N)CCCCC1`?
PAFAH1B3 inh: 1; TCR-CD3 inh: 5; pPAFAH inh: -3; PAFAH2 inh: 1; PAFAH1B2 inh: -1

Results for N#Cc1ccc(NC(=O)COC(=O)c2ccc(F)c(S(=O)(=O)N3CCOCC3)c2)cc1 ?
PAFAH1B3 inh: 10; TCR-CD3 inh: -1; pPAFAH inh: 7; PAFAH2 inh: 48*; PAFAH1B2 inh: 1; PAFAH2 FP conf: 39*

What do the screens show for `Nc1ccc(C(=O)OCC(=O)Nc2ccc3c(c2)OCO3)cc1[N+](=O)[O-]`?
PAFAH1B3 inh: 9; TCR-CD3 inh: 6; pPAFAH inh: 5; PAFAH2 inh: 65*; PAFAH1B2 inh: 8; PAFAH2 FP conf: 49*

Results for CN(C)c1cccc(C(=O)OCC(=O)Nc2ccccc2Cl)c1 ?
PAFAH1B3 inh: -2; TCR-CD3 inh: -10; pPAFAH inh: 10; PAFAH2 inh: 54*; PAFAH1B2 inh: 1; PAFAH2 FP conf: 50*

Results for N#CC1(NC(=O)COC(=O)c2ccccc2[N+](=O)[O-])CCCCC1 ?
PAFAH1B3 inh: 4; TCR-CD3 inh: 3; pPAFAH inh: 10; PAFAH2 inh: 69*; PAFAH1B2 inh: 2; PAFAH2 FP conf: 74*

What do the screens show for `CCOC(=O)C1=C(CN2CCN(CCC#N)CC2)NC(=O)NC1c1ccc2c(c1)OCO2` (stereo unspecified)?
PAFAH1B3 inh: 3; TCR-CD3 inh: 4; pPAFAH inh: 1; PAFAH2 inh: -1; PAFAH1B2 inh: 5

What do the screens show for `Cc1ccc(C(=O)OCC(=O)NC(C)c2ccccc2)s1` (stereo unspecified)?
PAFAH1B3 inh: 1; TCR-CD3 inh: -5; pPAFAH inh: 13; PAFAH2 inh: 78*; PAFAH1B2 inh: 1; PAFAH2 FP conf: 69*

Results for O=C1/C(=C/c2ccccn2)SC(=S)N1Nc1ncc(C(F)(F)F)cc1Cl ?
PAFAH1B3 inh: 11; TCR-CD3 inh: 1; PAFAH2 inh: 37*; PAFAH1B2 inh: 19; PAFAH2 FP conf: 18

Results for Cn1cc(C=C2C(=O)CC(C)(C)CC2=O)c2ccccc21 ?
PAFAH1B3 inh: 3; TCR-CD3 inh: 2; pPAFAH inh: -2; PAFAH2 inh: 23; PAFAH1B2 inh: 3

Results for Cc1ccccc1/C(N)=N/OC(=O)c1ccc(F)cc1 ?
PAFAH1B3 inh: 5; TCR-CD3 inh: 3; pPAFAH inh: 4; PAFAH2 inh: 4; PAFAH1B2 inh: 14

What do the screens show for `CC(C)CC(NC(=O)C1CCC(=O)N1C(=O)OCc1ccccc1)C(=O)NC(Cc1ccccc1)C(N)=O` (stereo unspecified)?
PAFAH1B3 inh: 1; TCR-CD3 inh: 1; pPAFAH inh: 4; PAFAH2 inh: 52*; PAFAH1B2 inh: 7; PAFAH2 FP conf: 48*

What do the screens show for `Cn1cc(C=C2C(=O)OC3(CCCCC3)OC2=O)c2ccccc21`?
PAFAH1B3 inh: 7; TCR-CD3 inh: 4; pPAFAH inh: 6; PAFAH2 inh: 46*; PAFAH1B2 inh: 16; PAFAH2 FP conf: 46*

What do the screens show for `COc1ccccc1CNC(=O)CCC(=O)N1CC(C)Sc2ccccc21` (stereo unspecified)?
PAFAH1B3 inh: 4; TCR-CD3 inh: -7; pPAFAH inh: 4; PAFAH2 inh: -1; PAFAH1B2 inh: -2

Results for Cc1ccc(S(=O)(=O)Oc2ccccc2/C=N/NC(=O)c2nn(C)cc2[N+](=O)[O-])cc1 ?
PAFAH1B3 inh: 5; TCR-CD3 inh: -3; pPAFAH inh: 7; PAFAH2 inh: 5; PAFAH1B2 inh: 7

Results for Cc1ccc(Cc2c(C(C)(C)C)nc3ccc(Br)cn23)cc1 ?
TCR-CD3 inh: 5

How did N#Cc1ccccc1Sc1ccccc1C(=O)OCC(=O)NC12CC3CC(CC(C3)C1)C2 do in these assays?
PAFAH1B3 inh: 2; TCR-CD3 inh: 7; pPAFAH inh: 3; PAFAH2 inh: 50*; PAFAH1B2 inh: 3; PAFAH2 FP conf: 47*

How did O=C(COC(=O)C1CCCCC1)Nc1cc([N+](=O)[O-])ccc1F do in these assays?
PAFAH1B3 inh: 12; TCR-CD3 inh: 4; pPAFAH inh: 10; PAFAH2 inh: 49*; PAFAH1B2 inh: 18; PAFAH2 FP conf: 28

Results for Cc1ccc(N(CC(=O)NCCc2ccc(F)cc2)S(=O)(=O)c2ccc(Cl)c([N+](=O)[O-])c2)c(C)c1 ?
PAFAH1B3 inh: -2; TCR-CD3 inh: 9; pPAFAH inh: -2; PAFAH2 inh: -7; PAFAH1B2 inh: 1

Results for O=S(=O)(c1ccc(S(=O)(=O)N2CCC3(CC2)OCCO3)cc1)N1CCCC1 ?
PAFAH1B3 inh: 2; TCR-CD3 inh: 2; pPAFAH inh: 2; PAFAH2 inh: 1; PAFAH1B2 inh: 5

What do the screens show for `COc1ccc(N2CC(O)=C(c3nc(-c4ccc(F)cc4)cs3)C2=N)cc1OC`?
PAFAH1B3 inh: 10; TCR-CD3 inh: 0; pPAFAH inh: 22; PAFAH2 inh: 41*; PAFAH1B2 inh: 1; PAFAH2 FP conf: 42*

What do the screens show for `COc1ccc(C(=O)O/N=C2\CCS(=O)(=O)c3sccc32)cc1`?
PAFAH1B3 inh: 10; TCR-CD3 inh: 1; pPAFAH inh: 9; PAFAH2 inh: 89*; PAFAH1B2 inh: 2; PAFAH2 FP conf: 83*

How did O=C(COC(=O)/C=C/c1ccccc1)NCc1ccccc1Cl do in these assays?
PAFAH1B3 inh: 14; TCR-CD3 inh: -1; pPAFAH inh: 0; PAFAH2 inh: 71*; PAFAH1B2 inh: 1; PAFAH2 FP conf: 70*

Results for Cc1ccc(S(=O)(=O)NCCc2ccc(S(N)(=O)=O)cc2)cc1 ?
PAFAH1B3 inh: 6; TCR-CD3 inh: -1; pPAFAH inh: 2; PAFAH2 inh: 5; PAFAH1B2 inh: 12

What do the screens show for `O=C(COC(=O)/C=C/c1cccc(F)c1)NC1CC1`?
PAFAH1B3 inh: 3; TCR-CD3 inh: 6; pPAFAH inh: -1; PAFAH2 inh: 34*; PAFAH1B2 inh: 0; PAFAH2 FP conf: 18

Results for O=C(COc1ccc(Cl)cc1)OCC(=O)N1CCCC1 ?
PAFAH1B3 inh: 10; TCR-CD3 inh: 2; pPAFAH inh: 16; PAFAH2 inh: 37*; PAFAH1B2 inh: 5; PAFAH2 FP conf: 21

Results for Cc1ccc(C(Nc2ccccc2)c2ccc3ccc(C)nc3c2O)c(C)c1 (stereo unspecified) ?
TCR-CD3 inh: -5

Results for Nc1[nH]c(C(=O)c2ccccc2)c(-c2ccc(Cl)cc2)c1C(=O)c1c[nH]c2ccc(Br)cc12 ?
TCR-CD3 inh: -8

Results for C[C@H](c1ccccc1)N1C[C@@H](COCc2ccccc2)Oc2cccc(Oc3ccccc3)c2S1(=O)=O ?
TCR-CD3 inh: 1

Results for O=C(COC(=O)COc1ccccc1)Nc1ccc(Br)cc1F ?
PAFAH1B3 inh: 8; TCR-CD3 inh: 7; pPAFAH inh: 9; PAFAH2 inh: -3; PAFAH1B2 inh: 5

Results for COC(=O)C1=C(C)N(C)C(=NCC2CC2)NC1c1cccc(Cl)c1 (stereo unspecified) ?
TCR-CD3 inh: 1

High-throughput results as filed in PubChem.
